Inconclusive results are not listed. The source made the active and inactive calls. How the source made its calls: active means hit-call score of the fitted dose curve at least 0.9, where 1 is the maximum; inconclusive means response in the unintended direction; inactive means score below 0.9.
These molecules were tested against zebrafish Estrogen Receptor (ER1), esr1 (gene 259252) (UniProt P57717) (assay: ATG_zfER1_EcoTox2: Attagene TRANS-FACTORIAL EcoTox-2 HepG2 Assay for zebrafish Estrogen Receptor (ER1)).
Description: ATG_EcoTox2 is a cell-based, multiplexed assay created by modifying the existing Attagene TRANS-FACTORIAL system to include a panel of nuclear receptors from some or all the following species: human (Homo sapiens), african clawed frog (Xenopus laevis), rainbow trout (Oncorhynchus mykiss), japanese medaka (Oryzias latipes), and zebrafish (Danio rerio). The ECOTOX2-FACTORIAL format uses HepG2, a human liver cell line, with measurements taken at 24 hours after chemical dosing in a 24-well plate. ATG_zfER1_EcoTox2 is one of 29 assay components calculated in the ATG_EcoTox2 assay. It is designed to make measurements of mRNA induction, a form of inducible reporter, as detected with fluorescence intensity signals by Reverse transcription polymerase chain reaction (RT-PCR) and Capillary electrophoresis technology.The assay endpoint ATG_zfER1_EcoTox2 was analyzed in the positive analysis fitting direction relative to DMSO as the negative control and baseline of activity. Using a type of inducible reporter, measures of mRNA for gain-of-signal activity can be used to understand the reporter gene at the transcription factor-level as they relate to the gene ER. Furthermore, this assay endpoint can be referred to as a primary readout, because this assay has produced multiple assay endpoints where this one serves a reporter gene function. To generalize the intended target to other relatable targets, this assay endpoint is annotated to the nuclear receptor intended target family, where the subfamily is steroidal.
Human liver HepG2 cells are transiently transfected with multiple reporter transcription units (MRTUs) in 6-well plates using FuGene 6 reagent (Roche; 3 ml FuGene/1 mg DNA). The MRTU constructs are regulated by a cis-regulating element (promoter). Each RTU expresses a GAL4-UAS that regulates the transcription of a nearby target reporter gene sequence. A major difference between the CIS and TRANS system is that in CIS activities of endogenous TFs are measured, whereas the TRANS assay evaluates changes in activities of exogenous, chimeric NR-Gal4 proteins. […] At the end of 24 hour incubation, total RNA was isolated using TriZol reagent (Invitrogen). The isolated RNA is then reverse-transcribed using oligo(dT) primer and Mo-MLV reverse transcriptase (Invitrogen) with DNAse I (Ambion) treatment for 30 min. The one-tenth of the produced cDNA was amplified by PCR using Taq DNA polymerase (Invitrogen) and two reporter sequence-specific primers. The PCR products were fluorescently labeled by primer extension with 6-arboxyfluorescein (6-FAM) 5'-labeled reporter sequence-specific primer (2 min at 95 C, 20 s at 68 C and 10 min at 72 C) and these products were digested with 5U of HpaI (New England Biolabs) for 2h at 37 C. The fragments were purified using Qiaquick PCR columns (Qiagen), analyzed on an ABI 3130xL genetic analyzer (Applied Biosystems) with peak positions identified by using a set of X-rhodamine (ROX)-labeled MapMarker1000 molecular weight standards (BioVentures). The raw capillary electrophoresis data was processed using Attagraph software (Attagene).

Sequence of zebrafish Estrogen Receptor (ER1), esr1 (gene 259252) (P57717 whole entry, looked up): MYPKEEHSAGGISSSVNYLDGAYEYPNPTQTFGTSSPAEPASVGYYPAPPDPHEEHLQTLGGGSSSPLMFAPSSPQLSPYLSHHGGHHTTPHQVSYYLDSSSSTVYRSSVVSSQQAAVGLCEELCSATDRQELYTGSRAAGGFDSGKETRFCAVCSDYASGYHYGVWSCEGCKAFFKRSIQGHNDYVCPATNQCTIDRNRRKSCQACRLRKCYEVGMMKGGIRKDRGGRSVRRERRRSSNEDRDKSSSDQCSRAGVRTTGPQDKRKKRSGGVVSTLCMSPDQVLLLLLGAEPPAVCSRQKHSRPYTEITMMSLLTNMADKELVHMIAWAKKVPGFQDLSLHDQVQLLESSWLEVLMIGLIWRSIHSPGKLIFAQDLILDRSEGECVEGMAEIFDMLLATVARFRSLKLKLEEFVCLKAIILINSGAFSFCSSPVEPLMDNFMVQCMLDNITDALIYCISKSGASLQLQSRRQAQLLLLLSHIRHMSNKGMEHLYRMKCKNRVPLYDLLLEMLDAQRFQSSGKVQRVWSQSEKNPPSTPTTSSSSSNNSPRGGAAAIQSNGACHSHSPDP

SMILES | outcome
C[C@@H]1C[C@H]2[C@@H]3CCC4=CC(=O)C=C[C@]4(C)[C@@]3(F)[C@@H](O)C[C@]2(C)[C@@]1(O)C(=O)COP(=O)(O)O | inactive
CC(C)OC(=O)C(C)(C)Oc1ccc(C(=O)c2ccc(Cl)cc2)cc1 | inactive
CC(C)(Oc1ccc(C2CC2(Cl)Cl)cc1)C(=O)O (centres undefined) | inactive
Cc1ccc(C)c(OCCCC(C)(C)C(=O)O)c1 | inactive
CC(C)(Oc1ccc(CCNC(=O)c2ccc(Cl)cc2)cc1)C(=O)O | inactive
CC(c1cc2ccccc2s1)N(O)C(N)=O (centres undefined) | inactive
CC(C)(Oc1ccc(Cl)cc1)C(=O)O | inactive
C[C@]12C=CC(=O)C=C1CC[C@@H]1[C@@H]2C(=O)C[C@@]2(C)[C@H]1CC[C@]2(O)C(=O)CO | inactive
C=C(c1ccc(C(=O)O)cc1)c1cc2c(cc1C)C(C)(C)CCC2(C)C | inactive

From PubChem BioAssay AID2284356 (EPA ToxCast)
